# Measured values reported in PubChem BioAssay.
# A number with no mark means an inactive call. For some of these results: Measured potencies and affinities stand elsewhere. Some of the results follow. Activity calls are given as the source filed them.
# Experiments:
# [1] = molecular target: Inward rectifier potassium channel 2 (Mus musculus) (UniProt P35561); assay: inhibition of Kir2.1 inward rectifier potassium flux – cell-based, FluxOR thallium flux, duplicate, confirmation (AID 2032;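 active = Primary-screen hit whose thallium flux fell at least 3 control SD below untreated wells in both duplicates, with normal baseline fluorescence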); details: Kir2.1-expressing cells, FluxOR thallium flux fluorescence, at 10 µM; stronger effect = lower value
# [2] = parental HEK293 cell activity, no Kir2.1 – FluxOR thallium flux, duplicate, single concentration, counter-screen for Kir2.1 inhibitor project, confirmation (AID 2105;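 active = dye signal at least 3 control SD above or below untreated wells in both duplicates, raw fluorescence within 3, either direction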;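 as to FluxOR signal as % of negative control (100 = no effect): percent is based on the flux ratio of peak minus minimum fluorescence over baseline F0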); details: parental HEK293 cells, FluxOR thallium flux fluorescence, at 10 µM; 0% = unstimulated blank wells
# [3] = molecular target: Voltage-gated inwardly rectifying potassium channel KCNH2 (Homo sapiens) (UniProt Q12809); assay: hERG block by Kir2.1 inhibitor candidates – cell-based, thallium flux, counter-screen for Kir2.1 inhibitor project (AID 2236); details: hERG-expressing cells, at 10 µM; stronger effect = higher value;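 also: host cells are CHO cells stably expressing hERG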
# [4] = molecular target: Potassium channel subfamily K member 9 (Homo sapiens) (UniProt Q9NPC2); assay: human KCNK9 potassium channel blockers – cell-based, selectivity assay for Kir2.1 inhibitor project (AID 2329); details: KCNK9-expressing cells, ion flux inhibition, at 10 µM; stronger effect = higher value
# [5] = molecular target: Inward rectifier potassium channel 2 (Mus musculus) (UniProt P35561); assay: Kir2.1 potassium current inhibition – cell-based, secondary, automated electrophysiology, Kir2.1 inhibitor project (AID 463252); details: Kir2.1 cells, automated patch-clamp current inhibition, at 25 µM; stronger effect = higher value
# [6] = parental CHO-K1 cell activation, no KCNQ2 – FluxOR thallium flux, duplicate, counter-screen for KCNQ2 potentiator project, confirmation (AID 2282;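 active = signal rise of at least 3 SD above the untreated control mean, in both duplicate wells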;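 also: counter screen of KCNQ2 potentiator hits so any rise reflects channel-independent effects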); details: parental CHO-K1 cells, FluxOR thallium flux fluorescence; at 10 µM; stronger effect = higher value; zero = vehicle mean+3SD, 100% = vehicle-minus-blank window
# [7] = molecular target: Potassium voltage-gated channel subfamily KQT member 1 (Homo sapiens) (UniProt P51787); assay: KCNQ1 activation in stable CHO cells – cell-based, FluxOR thallium flux, selectivity assay for KCNQ2 potentiator project, confirmation (AID 2283;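 active = fluorescence ratio rise of at least 3 SD of vehicle wells above their mean, in both replicate wells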;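 also: 0% = vehicle mean plus 3 SD and 100% = vehicle minus unstimulated blank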); details: FluxOR thallium flux fluorescence, at 10 µM, stronger effect = higher value, beyond 3SD, as % of vehicle-control signal
# [8] = molecular target: Potassium voltage-gated channel subfamily KQT member 2 (Rattus norvegicus) (UniProt O88943); assay: KCNQ2 potassium channel activity enhancers – cell-based, CHO, FluxOR thallium flux, duplicate, confirmation (AID 2287;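 active = fluorescence ratio rising 3 SD or more over the vehicle control mean in both replicates, plus primary screen hit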;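 also: peak minus minimum thallium fluorescence divided by baseline after K/Tl stimulus; 0% = vehicle mean plus 3 SD and 100% = vehicle minus unstimulated blank difference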); details: CHO-KCNQ2 cells, FluxOR thallium flux fluorescence; at 10 µM; stronger effect = higher value
# [9] = molecular target: Inward rectifier potassium channel 2 (Mus musculus) (UniProt P35561); assay: PubChem AID 2345; details: HEK293 Kir2.1, FluxOR thallium flux fluorescence; at 10 µM; stronger effect = higher value;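 also: 0% = vehicle mean plus 3 SD and 100% = vehicle minus no-stimulus blank window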
# [10] = system: TRPC4 beta (transient receptor potential cation channel C4), mouse; assay: TRPC4 cation channel opening, retest – cell-based, Fluo4 calcium, HEK293 TRPC4beta/mu-opioid, duplicates, 10 µM, confirmation (AID 2426;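 active = fluorescence ratio normalized to control raised more than 50% in primary screen plus both repeat runs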;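 also: percent rise of integrated ratio over buffer wells lacking compound which define 0%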); details: Fluo4 calcium fluorescence, at 10 µM; stronger effect = higher value
# [11] = system: transient receptor potential cation channel C4 beta (TRPC4), mouse; assay: TRPC4 cation channel opening, second retest – cell-based, second round, Fluo4, HEK293 TRPC4beta/mu-opioid, 1 µM, confirmation (AID 2461;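 active = primary screen active and over 50% activation in each of two duplicate runs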); details: Fluo4 calcium fluorescence, at 1 µM; stronger effect = higher value
# [12] = system: TRPC4 (transient receptor potential cation channel C4 beta), mouse; assay: potentiation of DAMGO EC20 TRPC4 response – cell-based, second round, Fluo-4, HEK293 TRPC4beta/mu-opioid, 1 µM, confirmation (AID 2554;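 active = primary screen hit whose fluorescence ratio, in both repeats, exceeds the weak agonist control mean by 3 SD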); details: DAMGO EC20, Fluo-4 calcium flux, at 1 µM; stronger effect = higher value
# [13] = system: TRPC4 beta (transient receptor potential cation channel C4), mouse; assay: potentiation of DAMGO EC20 TRPC4 response – cell-based, Fluo-4, HEK293 TRPC4beta/mu-opioid, confirmation (AID 2555;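 active = primary screen hit whose calcium fluorescence ratio, in both repeats, exceeds the weak agonist control mean by 3 SD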); details: DAMGO EC20, Fluo-4 calcium flux, at 10 µM; stronger effect = higher value
# [14] = molecular target: Short transient receptor potential channel 4 (Mus musculus) (UniProt Q9QUQ5); assay: blockers of DAMGO-evoked TRPC4 calcium flux – cell-based, Fluo4, HEK293 TRPC4beta/mu-opioid, confirmation (AID 2636;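 active = calcium signal cut by more than 3 SD below the full-agonist control yet still positive, in both repeats and the earlier primary screen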); details: at 10 µM; stronger effect = higher value
# [15] = molecular target: Short transient receptor potential channel 4 (Mus musculus) (UniProt Q9QUQ5); assay: blockers of DAMGO-evoked TRPC4 calcium flux – cell-based, second round, Fluo4, HEK293 TRPC4beta/mu-opioid, 1 µM, confirmation (AID 2637;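 active = calcium signal ratio cut to more than 3 SD under the fully stimulated control mean yet still positive, in both repeats and the primary screen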); details: at 1 µM; stronger effect = higher value
# [16] = molecular target: Short transient receptor potential channel 4 (Mus musculus) (UniProt Q9QUQ5); assay: calcium entry via TRPC4 opening agents – cell-based, HEK293 TRPC4/mu-opioid, Fluo-4 calcium, dose response (AID 434937;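 active = primary screen activator hit with a dose response curve and TRPC4 channel activation at any tested dose; inactive = no activation, no dose response, or not a primary hit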)
# [17] = molecular target: Short transient receptor potential channel 4 (Mus musculus) (UniProt Q9QUQ5); assay: potentiation of DAMGO-evoked TRPC4 calcium signal – cell-based, HEK293 TRPC4/mu-opioid, Fluo-4 calcium, EC20 DAMGO, dose response (AID 434941;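 active = earlier screen potentiator hit that boosts the TRPC4 ion channel at some dose, with a dose response; inactive = no potentiation, no dose response, or not a prior hit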;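 also: calcium entry triggered by an EC20 dose of DAMGO at the co-expressed mu-opioid receptor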)
# [18] = molecular target: Short transient receptor potential channel 4 (Mus musculus) (UniProt Q9QUQ5); assay: block of DAMGO-driven TRPC4 calcium entry – cell-based, HEK293 TRPC4/mu-opioid, Fluo-4 calcium, dose response (AID 434942;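 active = primary screen inhibitor hit that blocks the TRPC4 channel at some tested dose, yielding a dose curve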)
# [19] = molecular target: Short transient receptor potential channel 6 (Mus musculus) (UniProt Q61143); assay: TRPC6 blockade by TRPC4 inhibitor hits – cell-based, HEK293, membrane potential dye, duplicate, selectivity assay for TRPC4 inhibitor project, confirmation (AID 434948;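 active = active in primary screen and both duplicates, each dropping signal beyond three positive-control SD with fluorescence still positive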); details: HEK293 TRPC6, membrane potential dye fluorescence, at 10 µM, stimulated with maximal-effect acetylcholine; stronger effect = higher value
# [20] = molecular target: Short transient receptor potential channel 6 (Mus musculus) (UniProt Q61143); assay: TRPC6 opening by TRPC4 activator hits – cell-based, HEK293, membrane potential dye, duplicate, selectivity assay for TRPC4 activator project, confirmation (AID 434950;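 active = membrane potential signal rise above negative control mean plus 3 SD in both duplicates, also active in the earlier TRPC4 screen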); details: HEK293 TRPC6, membrane potential fluorescence, at 10 µM; activation: stronger effect = higher value; outcome: activation
# [21] = molecular target: Short transient receptor potential channel 6 (Mus musculus) (UniProt Q61143); assay: positive modulators of mouse TRPC6 channel – HEK293 cells, membrane potential dye, duplicate, selectivity assay for TRPC4 potentiator project, confirmation (AID 434952;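 active = compound raising the membrane signal above positive-control mean plus 3 SD in both repeats, and a primary screen hit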); details: HEK293 TRPC6, membrane potential dye fluorescence, at 10 µM, maximal acetylcholine added after compound; stronger effect = higher value
# [22] = molecular target: Short transient receptor potential channel 4 (Mus musculus) (UniProt Q9QUQ5); assay: calcium flux activators in TRPC4/5HT1a cells, counter-screen for TRPC4 activator project, cell-based, second counter screen, HEK293 TRPC4/5HT1a, Fluo-4 (AID 434977;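 active = calcium signal rise above buffer-control mean plus 5 SD in both duplicates, and also a hit in the primary screen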;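 also: plate controls were assay buffer for no effect and maximal serotonin response for full effect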); details: Fluo-4 calcium flux, at 10 µM; stronger effect = higher value
# [23] = serotonin-gated TRPC4 signal block – cell-based, second counter screen, HEK293 TRPC4/5HT1a, Fluo-4, counter-screen for TRPC4 inhibitor project, confirmation (AID 434978;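 active = primary screen active whose calcium signal fell more than 3 SD beyond the full-serotonin control mean in both duplicate plates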;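 also: serotonin given first at submaximal then at maximal dose after compound preincubation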); details: Fluo-4 calcium flux, at 10 µM, serotonin added to trigger calcium flux; stronger effect = higher value
# [24] = system: TRPC4 (mouse), co-expressed with 5HT1a in HEK293; assay: enhancement of serotonin-evoked TRPC4 response – cell-based, second counter screen, HEK293 TRPC4/5HT1a, Fluo-4, counter-screen for TRPC4 potentiator project, confirmation (AID 434979;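 active = signal rise over 3 SD above mean of control wells given weak agonist, in both repeats and first screen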); details: Fluo-4 calcium flux, at 10 µM, serotonin added at its EC20 dose; stronger effect = higher value
# [25] = nonspecific calcium rise without TRPC4 – cell-based, HEK293 mu-opioid receptor line, counter-screen for TRPC4 activator project, confirmation (AID 449723;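 active = hit in primary screen, with calcium signal over 5 SD above buffer well mean in both duplicates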;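 also: counter screen cells carry the mu-opioid receptor alone and lack TRPC4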); details: HEK293 mu-opioid cells, Fluo-4 calcium fluorescence, at 10 µM; stronger effect = higher value
# [26] = nonspecific potentiation of DAMGO calcium response – cell-based, HEK293 mu-opioid receptor line, counter-screen for TRPC4 allosteric potentiator project, confirmation (AID 449724;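 active = calcium signal rise more than 3 SD above the low-dose agonist control mean, in both duplicate plates and the primary screen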); details: HEK293 mu-opioid receptor cells, Fluo-4 calcium flux, at 10 µM, compound added before EC20 DAMGO stimulus; stronger effect = higher value
# [27] = molecular target: Potassium voltage-gated channel subfamily KQT member 1 (Homo sapiens) (UniProt P51787); assay: blockers of human KCNQ1 channel – cell-based, Tl flux, duplicate, confirmation (AID 588353;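 active = primary screen active, with duplicate mean exceeding buffer control mean plus 3 SD of buffer wells, cut at about 28% in these data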;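 also: 0% = buffer control ratio and 100% = XE991 inhibitor control ratio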); details: KCNQ1 cell line, FluxOR thallium flux fluorescence; at 10 µM; stronger effect = higher value
# [28] = nonspecific activity in CHO-K1 cells without KCNQ1 – parental CHO cells, Tl flux, counter-screen for KCNQ1 inhibitor project (AID 588366;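 active = mean of duplicate thallium-flux fluorescence ratios in parental host cells more than 5 SD below the buffer control mean, cut at about 0.38 in these data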;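 also: ratio is peak minus minimum fluorescence divided by baseline fluorescence; actives read low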); details: parental CHO-K1, FluxOR thallium flux fluorescence ratio; at 10 µM; stronger effect = lower value; zero means no signal rise above baseline
# [29] = molecular target: Potassium voltage-gated channel subfamily KQT member 2 (Rattus norvegicus) (UniProt O88943); assay: block of rat KCNQ2 potassium channel – cell-based, selectivity assay for KCNQ1 inhibitor project (AID 651746;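 active = mean percent inhibition of the KCNQ2 thallium signal more than 5 SD above the buffer-only control wells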;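 also: 0% = buffer control wells and 100% = XE-991 inhibitor control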); details: KCNQ2 cells, FluxOR thallium flux fluorescence, at 10 µM; stronger effect = higher value
# [30] = molecular target: Potassium voltage-gated channel subfamily E member 1 (Homo sapiens) + Potassium voltage-gated channel subfamily KQT member 1 (Homo sapiens) (UniProt P15382+P51787); assay: block of human IKs channel complex – CHO-K1 cells, thallium flux, FluxOR, selectivity assay for KCNQ1 inhibitor project (AID 652147;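 active = mean percent inhibition of duplicate wells above the buffer-only control mean plus 3 SD of those controls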); details: KCNQ1/KCNE1 cells, FluxOR thallium flux fluorescence; at 10 µM
# [31] = molecular target: Potassium voltage-gated channel subfamily KQT member 2 (Rattus norvegicus) (UniProt O88943); assay: W236L mutant KCNQ2 current enhancers – cell-based, rat KCNQ2 W236L, CHO, automated patch clamp, mechanism study for KCNQ2 potentiator project (AID 2558;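 active = current increase at least 3 SD of the untreated controls above them in both duplicate recordings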); details: at 25 µM
# [32] = nonspecific flux increase, KCNQ1-free cells – parental CHO cells, counter-screen for KCNQ1 potentiator project (AID 493006;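 active = duplicate-averaged activation above buffer control mean plus 5 SD of those controls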;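 also: fluorescence ratio of max minus min over baseline after K+ and Tl+ depolarization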); details: parental CHO-K1 cells, FluxOR thallium flux, at 10 µM; stronger effect = higher value
# [33] = molecular target: Potassium voltage-gated channel subfamily KQT member 1 (Homo sapiens) (UniProt P51787); assay: enhancement of KCNQ1 channel thallium flux – FluxOR thallium flux, CHO cells, duplicates, confirmation (AID 493007;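 active = potentiation averaged over duplicate wells exceeding buffer-only control mean by more than 3 SD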;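 also: 0% = buffer-only wells and 100% = R-L3 activator control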); details: KCNQ1 cell line, FluxOR thallium flux fluorescence, at 10 µM; stronger effect = higher value, % of reference activator effect, buffer zero
# [34] = molecular target: Potassium voltage-gated channel subfamily KQT member 2 (Rattus norvegicus) (UniProt O88943); assay: KCNQ2 thallium flux enhancement – KCNQ2-CHO-K1 cells, selectivity assay for KCNQ1 potentiator project (AID 493009;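 active = mean duplicate potentiation above the buffer control mean plus 5 SD of buffer wells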;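 also: assay conditions were tuned for KCNQ1 rather than KCNQ2 modulators; signal is max minus min fluorescence divided by baseline after thallium stimulus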); details: FluxOR thallium flux fluorescence, at 10 µM; stronger effect = higher value, scaled: buffer 0, activator control 100
# [35] = molecular target: Potassium voltage-gated channel subfamily KQT member 1 (Homo sapiens) (UniProt P51787); assay: KCNQ1 activators by electrophysiology – IonWorks patch clamp, KCNQ1-CHO cells, orthogonal assay for KCNQ1 potentiator project, confirmation (AID 493184;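 active = current rise at least 3 SD above the untreated control mean in each of two repeat wells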); details: automated patch clamp current, at 10 µM; stronger effect = higher value
# Short transient receptor potential channel 4 (Mus musculus), sequence (Q9QUQ5 whole entry, looked up): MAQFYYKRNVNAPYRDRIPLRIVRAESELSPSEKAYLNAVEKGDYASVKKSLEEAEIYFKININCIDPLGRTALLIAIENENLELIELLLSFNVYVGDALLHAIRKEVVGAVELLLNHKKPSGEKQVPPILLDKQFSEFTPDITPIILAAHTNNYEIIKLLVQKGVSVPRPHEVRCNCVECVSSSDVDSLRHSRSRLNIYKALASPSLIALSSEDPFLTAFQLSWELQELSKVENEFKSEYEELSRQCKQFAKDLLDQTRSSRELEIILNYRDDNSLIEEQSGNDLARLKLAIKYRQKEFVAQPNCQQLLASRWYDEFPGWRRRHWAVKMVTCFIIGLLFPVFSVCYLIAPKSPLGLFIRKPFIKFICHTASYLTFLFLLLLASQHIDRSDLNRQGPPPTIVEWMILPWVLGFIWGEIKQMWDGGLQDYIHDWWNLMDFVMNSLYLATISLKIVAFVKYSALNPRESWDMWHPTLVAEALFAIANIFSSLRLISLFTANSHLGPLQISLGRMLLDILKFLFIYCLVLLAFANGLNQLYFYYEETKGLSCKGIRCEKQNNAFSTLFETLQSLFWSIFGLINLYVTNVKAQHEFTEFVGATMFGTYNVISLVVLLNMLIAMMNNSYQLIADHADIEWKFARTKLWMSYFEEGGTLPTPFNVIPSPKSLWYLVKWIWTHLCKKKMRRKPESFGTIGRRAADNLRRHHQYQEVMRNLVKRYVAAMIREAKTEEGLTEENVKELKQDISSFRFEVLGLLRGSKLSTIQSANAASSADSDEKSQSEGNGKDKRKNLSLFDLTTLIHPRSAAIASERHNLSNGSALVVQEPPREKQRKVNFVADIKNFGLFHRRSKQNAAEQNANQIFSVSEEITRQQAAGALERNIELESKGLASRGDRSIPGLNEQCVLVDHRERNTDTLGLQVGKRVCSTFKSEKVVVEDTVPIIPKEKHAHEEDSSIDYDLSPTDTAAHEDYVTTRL
# Inward rectifier potassium channel 2 (Mus musculus), sequence (P35561 whole entry, looked up): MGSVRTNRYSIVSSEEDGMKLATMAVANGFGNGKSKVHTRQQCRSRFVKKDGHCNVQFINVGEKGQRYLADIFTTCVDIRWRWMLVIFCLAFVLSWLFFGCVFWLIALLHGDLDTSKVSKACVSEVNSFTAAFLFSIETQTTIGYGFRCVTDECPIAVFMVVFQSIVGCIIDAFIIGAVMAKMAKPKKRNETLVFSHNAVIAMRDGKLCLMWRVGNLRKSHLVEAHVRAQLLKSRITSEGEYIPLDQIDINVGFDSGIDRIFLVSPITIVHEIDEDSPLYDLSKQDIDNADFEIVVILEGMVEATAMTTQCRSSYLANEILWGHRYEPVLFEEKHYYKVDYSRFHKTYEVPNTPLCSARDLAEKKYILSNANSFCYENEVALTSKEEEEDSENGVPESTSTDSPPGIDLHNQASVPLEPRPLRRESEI
# Short transient receptor potential channel 6 (Mus musculus), sequence (Q61143 whole entry, looked up): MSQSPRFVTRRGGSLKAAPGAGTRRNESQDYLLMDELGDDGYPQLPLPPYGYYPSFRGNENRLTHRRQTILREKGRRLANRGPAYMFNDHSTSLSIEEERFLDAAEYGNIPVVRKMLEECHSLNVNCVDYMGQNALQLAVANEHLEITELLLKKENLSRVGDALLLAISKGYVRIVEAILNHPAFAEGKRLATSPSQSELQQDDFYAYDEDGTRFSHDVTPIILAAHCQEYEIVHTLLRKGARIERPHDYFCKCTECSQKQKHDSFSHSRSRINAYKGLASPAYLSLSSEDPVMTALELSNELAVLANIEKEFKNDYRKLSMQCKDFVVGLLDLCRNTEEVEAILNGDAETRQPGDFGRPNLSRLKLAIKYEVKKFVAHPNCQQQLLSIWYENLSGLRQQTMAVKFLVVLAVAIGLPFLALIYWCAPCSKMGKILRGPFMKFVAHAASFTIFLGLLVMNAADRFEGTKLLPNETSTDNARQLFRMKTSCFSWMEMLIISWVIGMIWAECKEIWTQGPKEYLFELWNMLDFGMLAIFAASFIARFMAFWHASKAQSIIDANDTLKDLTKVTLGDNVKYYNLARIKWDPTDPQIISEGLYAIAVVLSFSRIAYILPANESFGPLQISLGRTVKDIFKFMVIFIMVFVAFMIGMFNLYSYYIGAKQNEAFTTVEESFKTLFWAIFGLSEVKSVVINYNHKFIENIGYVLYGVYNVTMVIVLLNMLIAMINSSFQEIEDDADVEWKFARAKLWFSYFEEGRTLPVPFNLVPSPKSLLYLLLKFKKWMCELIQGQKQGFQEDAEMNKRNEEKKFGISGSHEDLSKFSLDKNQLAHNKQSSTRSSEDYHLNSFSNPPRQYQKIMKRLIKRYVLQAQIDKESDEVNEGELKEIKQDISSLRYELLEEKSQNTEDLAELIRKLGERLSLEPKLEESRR
# Voltage-gated inwardly rectifying potassium channel KCNH2 (Homo sapiens), sequence (Q12809 whole entry, looked up): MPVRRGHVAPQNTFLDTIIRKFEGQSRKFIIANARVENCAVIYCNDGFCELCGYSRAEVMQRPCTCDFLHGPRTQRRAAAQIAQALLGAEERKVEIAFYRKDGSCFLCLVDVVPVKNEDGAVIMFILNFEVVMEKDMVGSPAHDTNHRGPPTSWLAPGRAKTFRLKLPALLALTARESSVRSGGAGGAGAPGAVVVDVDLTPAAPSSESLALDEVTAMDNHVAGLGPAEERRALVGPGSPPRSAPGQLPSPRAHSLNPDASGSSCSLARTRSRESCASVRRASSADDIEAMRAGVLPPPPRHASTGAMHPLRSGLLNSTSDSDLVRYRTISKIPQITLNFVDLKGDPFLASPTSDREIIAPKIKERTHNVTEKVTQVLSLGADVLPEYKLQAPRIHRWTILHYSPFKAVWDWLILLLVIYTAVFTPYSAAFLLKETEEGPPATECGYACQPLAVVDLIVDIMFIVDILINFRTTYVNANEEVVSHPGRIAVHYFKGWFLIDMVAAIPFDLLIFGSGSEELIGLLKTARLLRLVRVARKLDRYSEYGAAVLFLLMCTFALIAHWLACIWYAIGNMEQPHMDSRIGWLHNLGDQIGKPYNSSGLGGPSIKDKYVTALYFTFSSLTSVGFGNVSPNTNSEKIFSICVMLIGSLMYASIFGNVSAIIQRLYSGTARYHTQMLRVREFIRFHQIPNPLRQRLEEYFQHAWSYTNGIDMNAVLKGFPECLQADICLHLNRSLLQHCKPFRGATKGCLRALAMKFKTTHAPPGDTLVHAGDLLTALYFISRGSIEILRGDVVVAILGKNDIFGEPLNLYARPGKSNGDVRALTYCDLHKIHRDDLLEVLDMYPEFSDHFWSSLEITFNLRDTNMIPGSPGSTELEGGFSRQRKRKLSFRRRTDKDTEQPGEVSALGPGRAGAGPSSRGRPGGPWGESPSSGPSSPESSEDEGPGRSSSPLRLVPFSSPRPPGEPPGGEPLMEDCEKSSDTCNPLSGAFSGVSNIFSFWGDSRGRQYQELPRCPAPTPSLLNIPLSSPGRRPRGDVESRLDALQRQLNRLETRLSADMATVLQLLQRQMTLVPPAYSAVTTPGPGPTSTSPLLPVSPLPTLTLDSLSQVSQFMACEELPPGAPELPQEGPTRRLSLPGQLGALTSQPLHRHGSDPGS
# Potassium voltage-gated channel subfamily KQT member 1 (Homo sapiens), sequence (P51787 whole entry, looked up): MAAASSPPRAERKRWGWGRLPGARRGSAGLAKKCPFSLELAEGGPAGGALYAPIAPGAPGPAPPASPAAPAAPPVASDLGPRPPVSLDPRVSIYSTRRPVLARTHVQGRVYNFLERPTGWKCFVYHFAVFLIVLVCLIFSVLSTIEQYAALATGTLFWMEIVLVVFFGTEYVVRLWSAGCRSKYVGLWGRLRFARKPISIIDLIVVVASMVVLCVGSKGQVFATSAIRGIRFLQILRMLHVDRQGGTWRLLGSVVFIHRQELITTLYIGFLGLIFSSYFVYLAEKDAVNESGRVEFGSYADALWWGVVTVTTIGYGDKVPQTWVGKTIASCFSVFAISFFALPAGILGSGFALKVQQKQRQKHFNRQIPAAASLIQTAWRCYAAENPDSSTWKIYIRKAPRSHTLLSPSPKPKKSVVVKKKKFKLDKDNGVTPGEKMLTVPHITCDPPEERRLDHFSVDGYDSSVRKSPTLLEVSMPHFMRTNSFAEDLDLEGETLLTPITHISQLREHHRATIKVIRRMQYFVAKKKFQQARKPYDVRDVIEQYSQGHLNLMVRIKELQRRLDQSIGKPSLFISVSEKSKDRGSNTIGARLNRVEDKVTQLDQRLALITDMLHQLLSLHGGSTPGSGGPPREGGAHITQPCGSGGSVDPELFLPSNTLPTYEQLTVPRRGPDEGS
# Potassium voltage-gated channel subfamily E member 1 (Homo sapiens) + Potassium voltage-gated channel subfamily KQT member 1 (Homo sapiens), sequence (P51787 whole entry, looked up): as the sequence (P51787 whole entry, looked up) above
smiles,measurement,setting,value
Cc1ccccc1C(=O)NCCN=C1NS(=O)(=O)c2ccccc21,outcome,[1],inactive
same,outcome,[2],inactive
same,outcome,[3],inactive
same,outcome,[4],inactive
same,outcome,[5],inactive
Cc1cc2cc3c(cc2nc1SCC(=O)Nc1c(C)cccc1C)CCC3,outcome,[1],inactive
same,outcome,[2],inactive
same,activity increase over 3SD of controls,[6],20.3% (active)
same,activation over 3SD threshold,[7],6.2% (active)
same,"potentiation, less the hit threshold",[8],-22.8%
same,activity over 3SD threshold,[9],-19.1%
COc1ccc(C(O)(C2CCCCC2)C(CN2CCCC2)c2ccccc2)cc1 (stereo not given),"Tl flux remaining, % of negative control (stronger effect = lower value)",[1],49% (active)
same,outcome,[2],inactive
same,outcome,[3],inactive
same,outcome,[4],inactive
same,outcome,[5],inactive
C=CCc1cc(S(=O)(=O)c2ccc(O)c(CC=C)c2)ccc1O,"Tl flux remaining, % of negative control (stronger effect = lower value)",[1],40.5% (active)
same,outcome,[2],inactive
same,outcome,[3],inactive
same,inhibition,[4],79% (active)
same,outcome,[5],inactive
CC1(c2ccccc2Cl)NC(=O)N(CC(=O)NC(=O)NCc2ccco2)C1=O (stereo not given),outcome,[1],inactive
same,outcome,[2],inactive
same,activity increase over 3SD of controls,[6],15.2% (active)
same,activation over 3SD threshold,[7],-28.7%
same,"potentiation, less the hit threshold",[8],-11.8%
same,activity over 3SD threshold,[9],-15.3%
CCC(=O)OCc1c(C(F)(F)F)nn(C)c1Oc1cccc(C(F)(F)F)c1,outcome,[1],inactive
same,outcome,[2],inactive
CCc1ccc(-c2nn(-c3ccccc3)cc2CSC(=N)N)cc1,"Tl flux remaining, % of negative control (stronger effect = lower value)",[1],33.5% (active)
same,outcome,[2],inactive
same,activation,[10],125% (active)
same,outcome,[11],inactive
same,outcome,[12],inactive
same,outcome,[13],inactive
same,outcome,[14],inactive
same,outcome,[15],inactive
same,outcome,[16],inactive
same,outcome,[17],inactive
same,outcome,[18],inactive
same,outcome,[19],inactive
same,outcome,[20],inactive
same,outcome,[21],inactive
same,activation,[22],43.7% (active)
same,outcome,[23],inactive
same,outcome,[24],inactive
same,activation,[25],24.4% (active)
same,outcome,[26],inactive
same,inhibition,[27],126% (active)
same,fluorescence ratio (Tl flux),[28],0.302 (active)
same,inhibition,[29],114% (active)
same,outcome,[30],inactive
COc1cccc(NC(=O)C2C(c3ccccc3)C2(Cl)Cl)c1 (stereo not given),outcome,[1],inactive
same,outcome,[2],inactive
same,activity increase over 3SD of controls,[6],-15.2%
same,activation over 3SD threshold,[7],4.2% (active)
same,"potentiation, less the hit threshold",[8],7% (active)
same,activity over 3SD threshold,[9],-29.8%
same,outcome,[31],inactive
CCn1c(O)c(N=NC2=NC(=O)CS2)c2cc(C)ccc21,outcome,[1],inactive
same,FluxOR signal as % of negative control (100 = no effect),[2],160% (active)
same,activity increase over 3SD of controls,[6],-1.5%
same,activation over 3SD threshold,[7],-22.6%
same,"potentiation, less the hit threshold",[8],0.3% (active)
same,activity over 3SD threshold,[9],-27.4%
same,outcome,[31],inactive
same,activation,[32],244% (active)
same,potentiation,[33],112% (active)
same,potentiation,[34],310% (active)
same,outcome,[35],inactive
